This is part of a sample that, as a whole, favours compounds with a hit. Of some 83,000 tested, about 20% had one in any assay.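 48-hour exposure, single concentration, 96-well plates; percent growth endpoint where 0 means no net growth. Active: below 10.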 Activity calls are given as the source filed them.
Experiments:
Assay in all cases: NCI-60 one-dose screen, 48 h (100 = growth as untreated, 0 = no growth, -100 = all killed)
SK-MEL-2 melanoma = settings: 10 µM unless noted
EKVX NSCLC = settings: 10 µM unless noted
SN12C renal = settings: 10 µM unless noted
UO-31 renal = settings: 10 µM unless noted
TK-10 renal = settings: 10 µM unless noted
ACHN renal = settings: 10 µM unless noted
CAKI-1 renal = settings: 10 µM unless noted
HL-60(TB) leukemia = settings: 10 µM unless noted
CCRF-CEM leukemia = settings: 10 µM unless noted
A498 renal = settings: 10 µM

Measured: growth

CC(C)(C)C(=O)OCOP(=O)(NCc1ccccc1)C1CCCN(O)C1=O (centres undefined)
inactive: SK-MEL-2 melanoma 53.7% | EKVX NSCLC 67.3% | TK-10 renal 68.9% | ACHN renal 34.2% | CAKI-1 renal 31.9% | HL-60(TB) leukemia 52.2% | CCRF-CEM leukemia 12.9%
active: SN12C renal 5.58% | UO-31 renal 1.82%

C=C1[C@@H](C)[C@H]2[C@H](Cc3ccccc3)NC(=O)[C@]23[C@@H](O)/C=C/[C@@](C)(O)C(=O)[C@@H](C)C/C=C/[C@H]3[C@@H]1O
inactive: SK-MEL-2 melanoma 65.1% | EKVX NSCLC 57.2% | SN12C renal 66.1% | UO-31 renal 31.6% | TK-10 renal 39.6% | ACHN renal 45.6% | CAKI-1 renal 52.5% | HL-60(TB) leukemia 73.4% | CCRF-CEM leukemia 48%

Cc1c2cc(Cl)c3ccccc3c2c[n+]2ccccc12
active: SK-MEL-2 melanoma -16.6% | SN12C renal -19.4%
inactive: EKVX NSCLC 43.2% | UO-31 renal 62% | TK-10 renal 93.3% | ACHN renal 92.2% | A498 renal 90.2% | HL-60(TB) leukemia 62.3% | CCRF-CEM leukemia 35.5%

Cc1ccc(C(Cc2ccccc2)NCCO)cc1 (centres undefined)
inactive: SK-MEL-2 melanoma 54.7% | EKVX NSCLC 100% | SN12C renal 102% | UO-31 renal 86.1% | TK-10 renal 88% | ACHN renal 89.6% | A498 renal 97.9% | HL-60(TB) leukemia 91.4% | CCRF-CEM leukemia 98.5%

Nc1c(F)cc(-c2nc3cc(F)ccc3[se]2)cc1Br
inactive: SK-MEL-2 melanoma 90.5% | EKVX NSCLC 32.7% | SN12C renal 88.1% | UO-31 renal 60.1% | ACHN renal 27.5% | A498 renal 31.4% | HL-60(TB) leukemia 95.9% | CCRF-CEM leukemia 95.5%
active: TK-10 renal -4.6%

CC1(C)N=C(N)N=C(N)N1c1cccc(CCCCc2ccc(Cl)c(S(=O)(=O)F)c2)c1
inactive: SK-MEL-2 melanoma 52.3% | EKVX NSCLC 51.5% | SN12C renal 30.5% | UO-31 renal 92.4% | TK-10 renal 55.5% | ACHN renal 87.5% | A498 renal 86.1% | HL-60(TB) leukemia 18.8% | CCRF-CEM leukemia 28.1%

COc1ccc([As]=[As]c2ccc(OC)c(NCS(=O)(=O)O)c2)cc1NCS(=O)(=O)O (centres undefined)
inactive: SK-MEL-2 melanoma 23.9% | SN12C renal 12.4% | UO-31 renal 25.7% | ACHN renal 46.6% | A498 renal 20.9%
active: EKVX NSCLC 0.829% | TK-10 renal -16.2% | HL-60(TB) leukemia -7.43% | CCRF-CEM leukemia -13.9%

C=C(C)[C@@]12OC3(/C=C/C=C/CCCCC)O[C@@H]1[C@@H]1[C@@H]4O[C@]4(CO)[C@@H](O)[C@]4(O)C(=O)C(C)=C[C@H]4[C@@]1(O3)[C@H](C)[C@H]2OC(=O)c1ccccc1
inactive: SK-MEL-2 melanoma 80.4% | EKVX NSCLC 67.4% | SN12C renal 16.5% | UO-31 renal 39.7% | TK-10 renal 47.1% | ACHN renal 42.9% | CCRF-CEM leukemia 45.8%
active: A498 renal -47.2% | HL-60(TB) leukemia -7.45%

CC[C@H](C)[C@H](NC(=O)C12CC(NC(C)=O)(C1)C2)C(=O)N(C)[C@H](C[C@@H](OC(C)=O)c1nc(C(=O)N[C@@H](Cc2ccccc2)C[C@H](C)C(=O)OC)cs1)C(C)C
active: A498 renal -14.8% | HL-60(TB) leukemia -10.1%
inactive: SK-MEL-2 melanoma 48.8% | EKVX NSCLC 38.3% | SN12C renal 30.9% | UO-31 renal 59% | TK-10 renal 50.4% | ACHN renal 43.8% | CCRF-CEM leukemia 12.2%

COC(=O)CC[C@H](Cc1ccccc1)NC(=O)c1csc([C@@H](C[C@H](C(C)C)N(C)C(=O)[C@@H](NC(=O)[C@H]2CCCCN2C)C(C)C)OC(C)=O)n1
inactive: SK-MEL-2 melanoma 54.1% | EKVX NSCLC 44.1% | SN12C renal 43.8% | UO-31 renal 49.7% | TK-10 renal 42.5% | ACHN renal 23.9% | CCRF-CEM leukemia 19.8%
active: A498 renal 5.63% | HL-60(TB) leukemia 4.63%

CN(C)C(=O)Oc1ccccc1-c1ccccc1
inactive: SK-MEL-2 melanoma 102% | EKVX NSCLC 101% | SN12C renal 102% | UO-31 renal 86.3% | TK-10 renal 109% | ACHN renal 104% | A498 renal 115% | HL-60(TB) leukemia 99.7% | CCRF-CEM leukemia 96.9%

COC(=O)[C@@H](C)C[C@H](Cc1ccccc1)NC(=O)c1nc([C@@H](C[C@H](C(C)C)N(C)C(=O)[C@@H](NC(=O)[C@H]2CCCN2C)C(C)C)OC(C)=O)sc1C
active: A498 renal -2.29% | HL-60(TB) leukemia -33.5%
inactive: SK-MEL-2 melanoma 36.6% | EKVX NSCLC 45.4% | SN12C renal 31% | UO-31 renal 43.9% | TK-10 renal 13.6% | ACHN renal 19.6% | CCRF-CEM leukemia 10.3%

CCOC(=O)[C@@H](C)C[C@H](Cc1ccccc1)NC(=O)c1csc([C@@H](C[C@H](C(C)C)N(C)C(=O)CNC(=O)[C@H]2CCCCN2C)OC(C)=O)n1
inactive: SK-MEL-2 melanoma 28.1% | EKVX NSCLC 34.8% | SN12C renal 36% | UO-31 renal 39.7% | TK-10 renal 65.7% | ACHN renal 43.7%
active: A498 renal -3.32% | HL-60(TB) leukemia -32.3% | CCRF-CEM leukemia 5.17%

Cc1cc(C)cc(Nc2nc3c(s2)CC[C@@]2(C)C3=CC[C@@H]3[C@@H]2CC[C@]2(C)C(=O)CC[C@@H]32)c1
active: CCRF-CEM leukemia 3.37%
inactive: SK-MEL-2 melanoma 54.9% | EKVX NSCLC 89.4% | SN12C renal 54.2% | UO-31 renal 59.4% | TK-10 renal 77.6% | ACHN renal 63.4% | A498 renal 78% | HL-60(TB) leukemia 57.6%

CC(=O)O[C@H](C[C@H](C(C)C)N(C)C(=O)[C@@H](NC(=O)[C@H]1CCCN1C)C(C)C)c1nc(C(=O)N[C@@H](Cc2ccccc2)C[C@H](C)C(=O)O)c(C)s1
inactive: SK-MEL-2 melanoma 36.5% | EKVX NSCLC 53.7% | SN12C renal 29.2% | UO-31 renal 49.3% | TK-10 renal 42.4% | ACHN renal 26.7%
active: A498 renal -2.65% | HL-60(TB) leukemia -19.2% | CCRF-CEM leukemia 8.48%

CC(=O)O[C@H]1C(=O)[C@@]2(C)[C@H]([C@H](OC(=O)c3ccccc3)[C@]3(O)C[C@H](OC(=O)[C@H](OC(=O)OCC4COC(C)(C)O4)[C@@H](NC(=O)c4ccccc4)c4ccccc4)C(C)=C1C3(C)C)[C@]1(OC(C)=O)CO[C@@H]1C[C@@H]2O (some centres undefined)
inactive: SK-MEL-2 melanoma 54.2% | EKVX NSCLC 70.8% | SN12C renal 51.7% | UO-31 renal 71.3% | TK-10 renal 79.6% | ACHN renal 66.5% | A498 renal 47.1% | HL-60(TB) leukemia 12.8% | CCRF-CEM leukemia 31.3%

CC[C@H](C)[C@H](NC(=O)[C@H]1CCCCN1C)C(=O)N(C)[C@H](C[C@@H](O)c1nc(C(=O)N[C@@H](Cc2ccccc2)C[C@H](C)C(=O)O)cs1)C(C)C
inactive: SK-MEL-2 melanoma 41.3% | EKVX NSCLC 91.5% | SN12C renal 90.5% | UO-31 renal 84.1% | TK-10 renal 91.9% | ACHN renal 106% | A498 renal 76.2% | CCRF-CEM leukemia 43.5%
active: HL-60(TB) leukemia 8.99%

Cc1cc(NC(=O)NCc2ccc(N3C(N)=NC(N)=NC3(C)C)cc2)ccc1S(=O)(=O)F
inactive: SK-MEL-2 melanoma 34.4% | EKVX NSCLC 53.5% | SN12C renal 33.6% | UO-31 renal 80.1% | TK-10 renal 45.7% | ACHN renal 89.2% | A498 renal 77.7% | HL-60(TB) leukemia 24.7% | CCRF-CEM leukemia 55.4%

Fc1ccc2c(c1)c(-c1nc(-c3c[nH]c4ncccc34)cs1)cn2CCN1CCOCC1
inactive: SK-MEL-2 melanoma 67.4% | EKVX NSCLC 32.8% | SN12C renal 65.8% | UO-31 renal 25.5% | TK-10 renal 64.1% | ACHN renal 48.3% | A498 renal 74.1% | HL-60(TB) leukemia 48.1% | CCRF-CEM leukemia 35.2%

CCCCN1CCCC[C@@H]1C(=O)N[C@H](C(=O)N(C)[C@H](C[C@@H](OC(C)=O)c1nc(C(=O)NC2CCC(C(=O)OC)CC2)cs1)C(C)C)C(C)C (some centres undefined)
active: HL-60(TB) leukemia -30.4% | CCRF-CEM leukemia 5.58%
inactive: SK-MEL-2 melanoma 35.5% | EKVX NSCLC 34.8% | SN12C renal 46.3% | UO-31 renal 52.8% | TK-10 renal 55.6% | ACHN renal 54.8% | A498 renal 22.3%

C[C@]12CCc3nc(Nc4ccccc4F)sc3C1=CC[C@@H]1[C@@H]2CC[C@]2(C)C(=O)CC[C@@H]12
inactive: SK-MEL-2 melanoma 92.8% | EKVX NSCLC 94.4% | SN12C renal 69.5% | UO-31 renal 64.8% | TK-10 renal 35.7% | A498 renal 90.6% | HL-60(TB) leukemia 34.2% | CCRF-CEM leukemia 26.6%
active: ACHN renal 9.9%

CCOC(=O)[C@@H](C)C[C@H](Cc1ccccc1)NC(=O)c1csc([C@@H](C[C@H](C(C)C)N(C)C(=O)[C@H](CCC(C)C)NC(=O)[C@H]2CCCCN2C)OC(C)=O)n1
active: TK-10 renal -5.17% | ACHN renal 9.24% | A498 renal -11.5% | HL-60(TB) leukemia -32.3% | CCRF-CEM leukemia 9.03%
inactive: SK-MEL-2 melanoma 28.1% | EKVX NSCLC 45.6% | SN12C renal 18.9% | UO-31 renal 20.6%

CC1(C)C(C(=O)c2cn(CCCCF)c3ccccc23)C1(C)C
inactive: SK-MEL-2 melanoma 86.4% | EKVX NSCLC 88.7% | SN12C renal 103% | UO-31 renal 95.2% | TK-10 renal 102% | ACHN renal 115% | A498 renal 92.9% | HL-60(TB) leukemia 76% | CCRF-CEM leukemia 87.1%

COc1ccc2c(c1)c(-c1nc(-c3cn(C)c4ncccc34)cs1)cn2CCCCN1CCCCC1
inactive: EKVX NSCLC 55.4% | A498 renal 71.8%
active: SK-MEL-2 melanoma -31.5% | SN12C renal -79.7% | UO-31 renal -89.4% | TK-10 renal -26.8% | ACHN renal -95.2% | HL-60(TB) leukemia -64.9% | CCRF-CEM leukemia -50.5%

C/C=C(\C)C(=O)O[C@@H]1C(O)[C@H]2OC(COC(=O)CCC(=O)CCCCCC[C@H](CCCCC)O[C@@H]3OC(C)[C@H](OC(C)=O)C(O)[C@H]3O2)[C@H]1OC(=O)/C=C/c1ccccc1 (some centres undefined)
inactive: EKVX NSCLC 24.1% | SN12C renal 17.2% | UO-31 renal 15% | TK-10 renal 11.7% | ACHN renal 12% | A498 renal 14.8% | HL-60(TB) leukemia 17.8% | CCRF-CEM leukemia 24.2%
active: SK-MEL-2 melanoma -1.53%

COc1ccc(Nc2ccc([N+](=O)[O-])cc2[N+](=O)[O-])cc1CN(CCCl)CCCl
active: HL-60(TB) leukemia -17.7% | CCRF-CEM leukemia 2.14%
inactive: SK-MEL-2 melanoma 42.9% | EKVX NSCLC 70.7% | SN12C renal 21.4% | UO-31 renal 31.4% | TK-10 renal 56.7% | ACHN renal 15.2% | A498 renal 18.5%

Reference: PubChem BioAssay (NCI)
